In PubChem BioAssay:
Active and inactive are the calls of the source.

Columns and labels:
[1] = anti-His antibody binders, primary screen, artefact control for SMM control protein annotation, biochemical, small-molecule microarray, 635 nm fluorescence (AID 1128); conditions: anti-His Alexa647 antibody binding, higher = more signal;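 further: score merges feature fluorescence with signal-to-noise for each printed compound spot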
[2] = test system: Human papillomavirus type 1a E7 protein (residues 1-88); assay: HPV1a E7 small-molecule binders, primary screen, biochemical, small-molecule microarray, residues 1-88, 635 nm (AID 1129); conditions: small-molecule microarray binding, fluorescence 635 nm; higher = more signal
[3] = biological target: Focal adhesion kinase 1 (Homo sapiens) (UniProt Q05397); assay: small-molecule microarray binders of FAK, primary screen, biochemical, 635/667 nm fluorescence, BSA, DTT (AID 1130); conditions: PTK2 binding, 635 nm fluorescence, higher = more signal;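 further: composite of spot emission at 667 nm and signal to noise over triplicate slides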
Focal adhesion kinase 1 (Homo sapiens), sequence (Q05397 whole entry, looked up): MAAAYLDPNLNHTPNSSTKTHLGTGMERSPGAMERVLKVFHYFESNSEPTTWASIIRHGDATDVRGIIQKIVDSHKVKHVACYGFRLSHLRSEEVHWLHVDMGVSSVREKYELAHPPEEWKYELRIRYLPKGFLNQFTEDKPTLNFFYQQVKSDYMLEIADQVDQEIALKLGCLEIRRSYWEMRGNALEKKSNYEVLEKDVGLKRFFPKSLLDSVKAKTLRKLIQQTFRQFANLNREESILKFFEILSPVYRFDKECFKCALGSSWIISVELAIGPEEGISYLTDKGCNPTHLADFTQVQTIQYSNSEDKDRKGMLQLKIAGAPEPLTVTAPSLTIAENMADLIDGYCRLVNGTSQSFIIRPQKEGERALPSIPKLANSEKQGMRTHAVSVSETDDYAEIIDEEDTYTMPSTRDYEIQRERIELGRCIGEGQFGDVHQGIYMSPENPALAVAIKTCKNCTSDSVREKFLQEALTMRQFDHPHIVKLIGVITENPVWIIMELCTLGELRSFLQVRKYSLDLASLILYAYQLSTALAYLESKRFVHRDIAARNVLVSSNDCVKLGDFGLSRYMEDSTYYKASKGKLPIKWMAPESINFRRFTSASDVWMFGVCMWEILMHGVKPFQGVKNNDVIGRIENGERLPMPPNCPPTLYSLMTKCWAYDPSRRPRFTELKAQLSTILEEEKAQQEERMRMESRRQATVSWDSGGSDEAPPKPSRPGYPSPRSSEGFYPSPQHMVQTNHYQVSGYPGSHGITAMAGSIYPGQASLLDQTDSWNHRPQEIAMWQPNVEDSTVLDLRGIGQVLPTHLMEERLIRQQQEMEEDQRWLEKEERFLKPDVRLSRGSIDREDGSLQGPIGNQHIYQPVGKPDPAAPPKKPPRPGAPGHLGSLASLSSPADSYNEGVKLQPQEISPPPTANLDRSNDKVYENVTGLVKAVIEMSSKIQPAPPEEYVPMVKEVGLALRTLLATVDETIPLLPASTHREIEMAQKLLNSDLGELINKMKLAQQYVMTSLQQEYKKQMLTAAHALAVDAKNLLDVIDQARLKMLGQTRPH

[4] = test system: Fibrinogen (Alexa647-labelled); assay: fibrinogen binders on compound microarrays, profiling panel, artefact control for SMM control-protein annotation, biochemical, small-molecule microarray, 635/667 nm fluorescence (AID 1131); conditions: fibrinogen-A647 binding fluorescence, higher = more signal;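 further: z-score merges 667 nm fluorescence with per-spot signal-to-noise over triplicate slides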
[5] = biological target: Follistatin (Homo sapiens) (UniProt P19883); assay: follistatin binders on small-molecule microarrays, primary screen, biochemical, small-molecule microarray, 635/667 nm fluorescence (AID 1132); conditions: FST binding, 635 nm fluorescence, higher = more signal
Follistatin (Homo sapiens), sequence (P19883 whole entry, looked up): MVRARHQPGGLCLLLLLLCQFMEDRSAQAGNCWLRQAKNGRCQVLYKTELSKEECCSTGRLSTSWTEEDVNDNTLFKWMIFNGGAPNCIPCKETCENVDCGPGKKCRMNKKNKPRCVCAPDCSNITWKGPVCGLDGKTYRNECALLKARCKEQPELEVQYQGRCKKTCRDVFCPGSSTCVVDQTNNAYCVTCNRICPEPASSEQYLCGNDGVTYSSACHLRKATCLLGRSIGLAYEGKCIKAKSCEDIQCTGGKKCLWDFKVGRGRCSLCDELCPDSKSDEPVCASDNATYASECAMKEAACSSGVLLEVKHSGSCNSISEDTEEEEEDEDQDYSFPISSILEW

[6] = biological target: Fibroblast growth factor 2 (Homo sapiens) (UniProt P09038); assay: FGF2 binders on small-molecule microarrays, primary screen, biochemical, small-molecule microarray, 635/667 nm fluorescence (AID 1133); conditions: small-molecule microarray binding, FGF2, fluorescence 635/667; higher = more signal
Fibroblast growth factor 2 (Homo sapiens), sequence (P09038 whole entry, looked up): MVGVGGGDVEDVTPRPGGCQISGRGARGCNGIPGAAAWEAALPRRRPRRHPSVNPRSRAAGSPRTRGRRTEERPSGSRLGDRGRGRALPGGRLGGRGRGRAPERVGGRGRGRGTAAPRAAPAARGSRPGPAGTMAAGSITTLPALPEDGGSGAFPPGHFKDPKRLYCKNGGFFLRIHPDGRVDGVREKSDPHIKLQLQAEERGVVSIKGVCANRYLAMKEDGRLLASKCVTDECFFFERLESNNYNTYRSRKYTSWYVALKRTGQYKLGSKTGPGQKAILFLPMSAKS

[7] = mitochondrial membrane potential change in A549 cells, profiling panel, cell-based, JC-1 fluorescence, basal, 24 h, 100 nL (AID 1138); conditions: higher = more signal;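 further: A549 lung adenocarcinoma cells under basal conditions with no added stimulus; test concentration not given here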
[8] = test system: Lefty1; assay: Lefty1 binders on small-molecule microarrays, primary screen, biochemical, small-molecule microarray, 635/667 nm fluorescence (AID 1139); conditions: small-molecule microarray binding, fluorescence 635/667; higher = more signal
[9] = test system: wheat germ agglutinin (Triticum aestivum), Alexa647-labelled; assay: wheat germ agglutinin binders on compound microarrays, profiling panel, artefact control for SMM control-protein annotation, biochemical, small-molecule microarray, 635/667 nm fluorescence (AID 1140); conditions: WGA-A647 binding, 635 nm fluorescence, higher = more signal;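 further: score merges 667 nm feature emission with signal to noise over triplicate slides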
[10] = biological target: Luciferin 4-monooxygenase (Photinus pyralis) (UniProt P08659); assay: firefly luciferase enzyme inhibitors, primary screen, biochemical, luminescence, purified enzyme, 2006 set (AID 1141); conditions: SteadyGlo luminescence, 30 min, higher = more signal, called active from +8 up or from −8 down;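 further: cell-free assay with purified firefly luciferase at 100 ng per well in PBS; test concentration not given here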
Luciferin 4-monooxygenase (Photinus pyralis), sequence (P08659 whole entry, looked up): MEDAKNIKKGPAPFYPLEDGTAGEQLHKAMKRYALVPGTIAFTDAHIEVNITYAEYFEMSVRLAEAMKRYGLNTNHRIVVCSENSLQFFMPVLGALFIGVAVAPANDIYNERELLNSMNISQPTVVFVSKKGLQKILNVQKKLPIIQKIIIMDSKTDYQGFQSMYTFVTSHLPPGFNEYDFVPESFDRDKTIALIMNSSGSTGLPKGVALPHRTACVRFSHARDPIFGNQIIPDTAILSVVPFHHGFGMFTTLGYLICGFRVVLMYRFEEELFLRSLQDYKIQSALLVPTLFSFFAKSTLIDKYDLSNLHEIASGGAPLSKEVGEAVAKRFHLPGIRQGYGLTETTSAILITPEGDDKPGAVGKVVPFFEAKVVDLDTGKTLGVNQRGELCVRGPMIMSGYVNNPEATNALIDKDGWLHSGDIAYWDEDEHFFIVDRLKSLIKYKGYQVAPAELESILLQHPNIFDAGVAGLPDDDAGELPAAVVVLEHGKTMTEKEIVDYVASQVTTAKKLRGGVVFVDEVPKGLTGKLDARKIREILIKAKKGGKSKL

SMILES	composite z-score [1]	composite z-score [2]	composite z-score [3]	composite z-score [4]	composite z-score [5]	composite z-score [6]	z-score [7]	composite z-score [8]	composite z-score [9]	z-score [10]
COCCCNC(=O)[C@@]1(Cc2ccccc2)N=C(c2ccc(OCCCO)cc2)O[C@H]1c1ccccc1	3.17	1.26	0.102	0.959	0.448	0.706	0.26	-0.559	1.11	-0.391 (inactive)
COCCCN1C(=O)[C@@]2(c3ccc([N+](=O)[O-])cc3)CC(=O)N(C3CCCCC3)[C@@H]2c2ccc(CO)cc21	0.245	-0.62	-0.101	-0.538	1.14	0.594	-0.39	0.655	-0.0848	-0.302 (inactive)
CCCC#C[Si](O[C@H](CC)c1cn([C@H](CO)Cc2ccccc2)nn1)(C(C)C)C(C)C	0.236	0.842	0.249	0.892	0.963	0.344	0.175	0.41	0.0686	-0.453 (inactive)
CN(C)C(=O)[C@]1(Cc2ccccc2N=[N+]=[N-])N=C(c2ccc(OCCCO)cc2)O[C@@H]1c1ccccc1	1.03	1.22	0.633	0.882	1.31	1.58	1.71	0.0484	0.986	-1.08 (inactive)
COCCOC(=O)N1C(=O)[C@@]2(c3cc(C#CC4=CCCCC4)ccc31)[C@H](C(=O)Nc1nc3ccccc3s1)[C@H]1C(=O)O[C@H](c3ccccc3)[C@H](c3ccccc3)N1[C@@H]2c1ccccc1OCCO	0.772	1.19	2.14	0.766	1.38	0.946	-2.18	1.21	0.845	-1.88 (inactive)
COCC(=C=CC[C@@H](O)c1ccccc1OCCO)C[C@@H](O)c1cc(Cl)cc(Cl)c1O	0.819	1.23	0.14	0.867	1.24	1.21	-0.41	0.666	0.289	-1.02 (inactive)
O=C1OCCC=C[C@H]2OC34C=CCN(CCN5CCOCC5)C(=O)[C@H]3N(CCCCCCO)C(=O)[C@@H]4C12 (stereo not given in full)	0.626	-0.525	0.604	-1	-0.061	-0.486	0.884	0.0839	-0.255	-0.892 (inactive)
O=C1O[C@H](c2ccccc2)[C@H](c2ccccc2)N2[C@H]1[C@@H](C(=O)N1CCN(c3ncccn3)CC1)[C@]1(C(=O)Nc3ccc(C#CC4=CCCCC4)cc31)[C@H]2c1ccc(O)cc1	0.896	1.21	0.0908	0.756	0.792	0.357	-0.48	0.497	0.605	-0.0055 (inactive)
C=CCNC(=O)[C@@H]1[C@H]2C(=O)O[C@H](c3ccccc3)[C@H](c3ccccc3)N2[C@H](c2ccccc2OCCO)[C@@]12C(=O)N(C(=O)OCCOC)c1ccc(C#CCNC(N)=O)cc12	1.56	1.14	0.322	0.887	0.864	0.658	-0.206	0.857	0.916	-0.63 (inactive)
C=CCOC(=O)[C@H]1[C@@H]2C(=O)O[C@@H](c3ccccc3)[C@@H](c3ccccc3)N2[C@@H](c2ccc(OCCOC(=O)[C@H]3C[C@H]4C(=O)N5CCC[C@H]5C(=O)N4[C@H]3c3ccc(O)cc3)cc2)[C@]12C(=O)Nc1ccccc12	0.442	1.26	1.13	0.598	1.39	1.96	-1.42	1.42	0.0976	-0.205 (inactive)
COC(=O)c1c(CC[C@@H](CO)NC(=O)N[C@@H](C)Cn2cc(C3(O)CCCCC3)nn2)oc(C(C)=O)c1C(=O)OC	2.77	1.12	-0.262	0.747	1.22	1.29	-1	1.66	0.696	0.599 (inactive)
CC(C)C[C@@H]1NC(=O)[C@H]2C[C@@H](C(=O)NCCCCCCN)[C@@H](c3ccc(O)cc3)N2C1=O	2.99	-0.313	0.496	0.8	1.32	0.823	-1.06	0.632	0.0592	-0.288 (inactive)
[N-]=[N+]=NCc1ccccc1C[C@]1(C(=O)O)N=C(c2ccc(OCCCO)cc2)O[C@H]1c1ccccc1N=[N+]=[N-]	0.906	1.19	0.532	0.985	1.1	0.582	-1.17	0.354	1.2	-13.8 (active)
O=C(NCc1ccccc1)[C@@]1(Cc2ccccc2)N=C(c2ccc(OCCCO)cc2)O[C@H]1c1ccccc1	1.47	1.22	0.45	0.866	0.368	-0.352	0.164	-0.872	1.05	0.712 (inactive)
O=C1OCCC/C=C\[C@H]2OC34C=CCN(Cn5nnc6ccccc65)C(=O)[C@H]3N(CCO)C(=O)[C@@H]4C12 (stereo not given in full)	0.893	-0.318	-0.344	-1.27	-0.481	-1.36	-0.438	-0.368	0.556	1.27 (inactive)
C=CC[C@@]1(C(N)=O)N=C(c2ccc(OCCCO)cc2)O[C@@H]1c1ccccc1CN=[N+]=[N-]	2.78	1.17	-0.111	0.968	1.08	0.107	-0.95	-0.344	1.52	-1.35 (inactive)
CCCCCN1CC=CC23O[C@@H]4/C=C\CCCOC(=O)C4[C@H]2C(=O)N(C(CO)C(C)C)[C@@H]3C1=O (stereo not given in full)	-0.208	-0.376	-0.295	-0.796	0.0945	-0.603	-0.46	0.418	0.869	0.451 (inactive)
